Screen size: about 1,200 compounds; about 480 (40%) were called active. Not shown: some 29% with an inconclusive outcome. Calls come from the whole dose curve; as a rule, active = well fitted inhibition curve with a large enough effect; inconclusive = small, poorly fitted or top-dose-only effect; inactive = no such curve, though single readings can be large or run the other way. The list shows a part of the results.
Experiment: qHTS Assay to Find Inhibitors of Chronic Active B-Cell Receptor Signaling: Hit Validation in Primary Screen; note: nearly all actives have a fitted effect of over 75% in size
Details: ABC-DLBCL IkB-luc/CBR ratio luminescence, 4 h; series mostly up to 46.1 µM
How it was run: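 TMD8 ABC-DLBCL cells carrying doxycycline-inducible IkBa-green luciferase fusion and free red luciferase, 0.5% FBS, dosed 46 uM–3 nM with doxycycline for 4 h at 37C. Green/red luminescence ratio normalized to basal and 10 uM MG-132.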
Potency is the fitted concentration of half-maximal effect.

Structure (SMILES)	Potency
CCOc1ccc(N(CC(=O)Nc2ccccc2C)S(=O)(=O)c2c(C)noc2C)cc1	14.6 µM (active)
CS(=O)(=O)C1=C(O)C(=O)N(c2ccccc2)C1c1ccccc1 (stereo not given)	inactive
Cc1noc(C)c1CSc1ccc2ccccc2n1	inactive
CCCCC[C@H](O)/C=C/[C@@H]1[C@@H](C/C=C\CCCC(=O)OC)[C@@H](O)C[C@H]1O	0.103 µM (active)
CCN(CC)S(=O)(=O)c1ccc(N2CCOCC2)c(NC(=O)c2c3c(nc4ccccc24)CCC3)c1	inactive
C[C@@H]1C[C@H]2[C@@H]3C[C@H](F)C4=CC(=O)C=C[C@]4(C)[C@@]3(F)[C@@H](O)C[C@]2(C)[C@@]1(O)C(=O)CO	inactive
CN(C)c1ccc(C(=O)c2ccc(N(C)C)c3ccccc23)cc1	0.291 µM (active)
CCOc1cc(CNc2ccc3c(c2)OCCO3)cc(Br)c1OCC	5.17 µM (active)
COc1cc2c(cc1C1NC(=S)NC(C)=C1C(N)=O)CCCC2 (stereo not given)	inactive
COc1cccc(N2CC(O)=C(c3nc4ccccc4s3)C2=N)c1	23.1 µM (active)
COc1ccc(-c2csc(C3=C(O)CN(CCCN4CCCC4=O)C3=N)n2)cc1OC	18.4 µM (active)
CCC1=Nc2cc(C(=O)NCc3ccco3)ccc2Sc2ccccc21	20.6 µM (active)
Cc1cc(C(N)=O)nn1-c1c(Cl)cc(Cl)cc1Cl	inactive
COc1cc(SSc2cc(OC)cc([N+](=O)[O-])c2N)c(N)c([N+](=O)[O-])c1	inactive
Fc1ccc(/C=N/NC(=S)Nc2cccnc2)cc1	inactive
COc1ccc(/C=C/C(=O)c2cc(F)ccc2OC(=O)c2ccccc2C)cc1OC	1.3 µM (active)
Cc1cc2c(cc(C(=O)OCC(=O)NCc3cccs3)n2C(C)C)o1	8.2 µM (active)
COc1ccccc1CNS(=O)(=O)c1ccc(-c2cnc(C3CC3)o2)cc1	16.4 µM (active)
CCOc1ccccc1C1C2=C(COC2=O)Nc2cc3c(cc21)OCO3 (stereo not given)	1.3 µM (active)
COc1ccc(S(=O)(=O)Nc2ccc3c(c2)n(C)c(=O)n3C)cc1F	inactive
CC(C)CCOc1ccc(CO[C@@H]2[C@H]3OC(C)(C)O[C@H]3O[C@@H]2C(O)CO)cc1 (stereo not given in full)	inactive
CCc1ccc(NC(=O)CSc2nc(=O)n(CCCN3CCOCC3)c3c2CCCC3)cc1	inactive
C[C@]12CC[C@H]3C(=CCc4cc(O)ccc43)[C@@H]1CCC2=O	inactive
O=c1cc(-c2ccc(F)cc2)[nH][nH]1	inactive
COc1ccc(/C=N/NC(=O)c2[nH]c3ccc(Br)cc3c2-c2ccccc2)cc1	0.231 µM (active)

Structure (SMILES)	Potency
CCCCN1C(=O)N(C)C2C1N(C)C(=O)N2CCCC (stereo not given)	inactive
COc1ccccc1N1CCN(C(=O)C2c3ccccc3Oc3ccccc32)CC1	16.4 µM (active)
COc1cccc(N2CCN(C(=O)c3ccc(CS(=O)c4ccc(C)cc4)o3)CC2)c1 (stereo not given)	6.51 µM (active)
O=C(CSc1cc(Cl)ccc1Cl)Nc1ccc(N2CCOCC2)cc1	inactive
CCCCC[C@H](O)/C=C/[C@@H]1[C@@H](C/C=C\CCCC(=O)O)[C@@H](O)C[C@H]1O	2.91 µM (active)
Cc1cc(C)cc(C(=O)N2CC(=O)Nc3ccccc32)c1	3.66 µM (active)
O=C(N/N=C/C(Br)=C\c1ccccc1)c1n[nH]c2c1CCC2	2.06 µM (active)
O=C(NC(=S)NC1CCSC1=O)c1ccccc1 (stereo not given)	inactive
O=C(NCC(=O)N1CCCC(C(F)(F)F)C1)c1ccc(Oc2ccccc2)cc1 (stereo not given)	inactive
O=C(COc1ccc(Oc2ccccc2)cc1)NCc1cn2ccccc2n1	11.6 µM (active)
NC(=S)N/N=C\c1ccc(-c2cccc(Cl)c2Cl)o1	inactive
O=C(Oc1c(CN2CCOCC2)cc(Cl)c2cccnc12)c1ccccc1F	inactive
COc1ccccc1NC(=O)N1CCC(c2nc3cc(C)c(C)cc3[nH]2)CC1	5.17 µM (active)
CCCNc1ccc(C(=O)OCC)cc1[N+](=O)[O-]	inactive
COc1cc2c(cc1OC)-c1cc(Nc3ccccc3)nc(=O)n1CC2	18.4 µM (active)
NC(=S)N/N=C/c1ccccc1OC(=O)/C=C/c1ccccc1	inactive
Cc1ccccc1NCC(=O)c1ccc(Br)cc1	inactive
CC1=NN(C(N)=S)C(=O)C1N=Nc1ccccc1 (stereo not given)	inactive
CC(=O)[C@H]1CC[C@H]2[C@@H]3CCC4=CC(=O)CC[C@]4(C)[C@H]3CC[C@]12C	inactive
Oc1ccc(Nc2nc(-c3cccnc3)cs2)cc1	16.4 µM (active)
COc1ccc(CN2C[C@H]3CCCN3c3cc(Br)ccc3S2(=O)=O)cc1	6.51 µM (active)
COc1cc(C2=NOC(C(=O)NCc3ccc(F)cc3)C2)cc(OC)c1OC (stereo not given)	4.61 µM (active)
CNc1nc(N)c([N+](=O)[O-])c(NCc2ccccc2)n1	inactive
N#C/C(=C\c1cn(Cc2ccc(F)cc2)c2ccccc12)C(=O)NCc1ccco1	inactive
CCOC(=O)COc1cccc2c(=O)n(CC(=O)NCc3ccc(F)cc3)ccc12	3.26 µM (active)

Structure (SMILES)	Potency
CCOC(=O)Nc1ccc2nc(N3CCCCCC3)sc2c1	20.6 µM (active)
CCONC(=O)Nc1ccccc1[N+](=O)[O-]	inactive
CCn1ncc(C2=NOC(C(=O)NCc3ccc(Cl)cc3)C2)c1C (stereo not given)	8.2 µM (active)
O=C(CSc1nnnn1-c1ccccc1)Nc1nsc(-c2ccc(Cl)cc2)n1	inactive
CCOc1ccc2nc(N3C(=O)CNC3=S)sc2c1	inactive
CCc1ccc(N2CC(C(=O)OCC(=O)Nc3ccccc3C)CC2=O)cc1 (stereo not given)	inactive
Oc1cccc(/C=N/Nc2ccc(Cl)nn2)c1O	14.6 µM (active)
CCOc1cc(-c2nnc(SCC(=O)NCc3ccccc3)nc2-c2ccc(OC)c(OCC)c2)ccc1OC	2.59 µM (active)
O=C1CC(c2ccccc2)Cc2nc3ncnn3cc21 (stereo not given)	inactive
COc1ccc(C(=O)/C=C2/c3ccccc3CC(C)(C)N2C)cc1	20.6 µM (active)
Cc1ccccc1NC(=S)NCc1ccc2c(c1)cc(C)n2C	1.46 µM (active)
COc1ccc(OC)c(C2C3=C(COC3=O)Nc3cc4c(cc32)OCO4)c1 (stereo not given)	0.366 µM (active)
O=C1N/C(=C/c2ccc(N3CCOCC3)o2)C(=O)N1c1ccccc1	16.4 µM (active)
COc1ccc(NS(=O)(=O)c2cc(NC(=O)CNC(=O)c3cccc(OC)c3)ccc2C)cc1	inactive
CC[C@@H]1Cc2cc(O)ccc2C2=C1c1ccc(O)cc1C[C@H]2CC	14.6 µM (active)
CCOC(=O)N1CCC(NC(=O)CS(=O)(=O)Cc2nc(-c3ccccc3C)oc2C)CC1	inactive
CCCc1nnc(NC(=O)CCC(=O)NCCc2ccc(OC)c(OC)c2)s1	inactive
COc1ccccc1-c1nnc(Nc2nc3c(OC)cccc3s2)o1	0.366 µM (active)
COc1ccc(/C=N\NC(=O)c2ccccc2F)cc1COc1ccc(F)cc1F	3.26 µM (active)
CCN(c1cccc(C)c1)S(=O)(=O)c1ccc(-c2cc(C)no2)s1	16.4 µM (active)
CCOc1cc(-c2cc(-c3ccc(NC(C)=O)cc3)nc(N)c2C#N)ccc1O	20.6 µM (active)
CCOc1ccc(C(=O)NC(=S)Nc2cccc(S(=O)(=O)NC3=NCCC3)c2)cc1	18.4 µM (active)
CCC1=Nc2cc(C(=O)NCc3cccnc3)ccc2Sc2ccc(C)cc21	18.4 µM (active)
S=c1nc2ccccc2c2nc(-c3ccccc3Cl)[nH]n12	inactive
COc1cccc2sc(Nc3nnc(-c4ccccc4Cl)o3)nc12	8.2 µM (active)

Structure (SMILES)	Potency
CCc1cc2c(SCC(=O)NC3CC3)ncnc2s1	inactive
Cc1ccc(S(=O)(=O)n2cc(-c3ccccc3)c3ccccc32)cc1	3.26 µM (active)
COc1ccccc1CNC(=O)CSc1ccc(C)cc1	inactive
CCCCN(C(=O)CSc1nc2ccccc2n1CC)C1CCS(=O)(=O)C1 (stereo not given)	inactive
CN(C)c1ccc2c(c1)OC(N)=C(C#N)C2c1cccc(F)c1 (stereo not given)	0.82 µM (active)
CCOc1ccccc1C1CC(=O)Nc2cc3c(cc21)OCCO3 (stereo not given)	10.3 µM (active)
CCOC(=O)Cc1csc(NC(=S)NC(=O)c2ccccc2)n1	inactive
COc1ccccc1-c1cc(C(=O)Nc2cccnc2)no1	inactive
Oc1cccc(Nc2nc(N3CCOCC3)nc(N3CCOCC3)n2)c1	8.2 µM (active)
N#CC1=C2SCC(O)(c3ccccc3)N2C(=O)CC1c1cccs1 (stereo not given)	13 µM (active)
COc1ccc2c(c1)sc1nc(-c3ccccc3)cn12	3.26 µM (active)
COc1ccc(-c2c/c(=N\c3nc(-c4ccccc4)c(C)s3)c3ccccc3o2)cc1O	8.2 µM (active)
Cc1ccc(C(=O)Oc2ccc(Cl)c3cccnc23)cc1[N+](=O)[O-]	inactive
CCc1ccc(CCC(=O)Nc2sc3c(c2C#N)CCCC3)o1	5.8 µM (active)
COc1ccc(COC(=O)c2cc([N+](=O)[O-])ccc2N2CCOCC2)cc1F	0.092 µM (active)
Cc1ccnc(NC(=O)c2cccc(S(=O)(=O)Nc3ccc(C)cc3C)c2)c1	inactive
O=[N+]([O-])c1cc(F)c2cccnc2c1O	inactive
CNC(=S)N/N=C(\C)c1ccc(Cl)s1	inactive
Cc1cc(C)nc(SCc2ccc(C(=O)N/N=C/c3cccnc3)cc2)n1	inactive
O=C(c1ccc(CS(=O)c2ccccc2Cl)o1)N1CCN(c2ccccc2)CC1 (stereo not given)	14.6 µM (active)
O=C(CSc1cccc[n+]1[O-])c1ccc(-c2ccccc2)cc1	inactive
COc1cccc(Nc2sc(C(=O)c3ccc(Cl)cc3)c(N)c2C(=O)NCc2ccc(C)cc2)c1	1.3 µM (active)
O=C(Nc1ccc([N+](=O)[O-])cc1)Nc1ccon1	8.2 µM (active)
COc1ccc(C=C2c3ccccc3C(=O)c3ccccc32)c(OC)c1	4.61 µM (active)
COc1cc(C(=O)N/N=C/c2sccc2C)cc(OC)c1OC	1.46 µM (active)

Source: PubChem BioAssay AID651558 (National Center for Advancing Translational Sciences (NCATS), 2012)
